Tests used:
Assay in all cases: PBM binding z-score (relative to random genomic background probes); higher = stronger binding; sequences stand for … in GC…GCGATTGACAGCGTAGAATGAAGG
[1] = system: FXR:RXRa (NR concentration 270 nM, RXRa partner concentration 90 nM)
Outline: (§1)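 Custom Agilent 4×180K protein-binding microarrays carried double-stranded probes. Their 34-nt variable regions held direct-repeat seeds, single-nucleotide variants, half-site ablations and random human genomic background sequences. Arrays were incubated 1 h with ligand-free nuclear receptor dimers in PBS pH 7.4, 2% milk, 0.02% Triton X-100, 1 mM DTT, 0.2 mg/mL BSA and 0.4 mg/ml salmon testes DNA. Antibodies against each partner (one per run) detected binding, and scanned fluorescence was regression-normalized. Binding z-scores use random background probes as reference.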

[2] = system: LXRa:RXRa (NR concentration 270 nM, RXRa partner concentration 90 nM)
Outline: as §1

[3] = system: LXRa homodimer (NR concentration 270 nM)
Outline: as §1

[4] = system: LXRb:RXRa (NR concentration 270 nM, RXRa partner concentration 90 nM)
Outline: as §1

[5] = system: LXRb homodimer (NR concentration 270 nM)
Outline: as §1

[6] = system: PPARa:RXRa (NR concentration 270 nM, RXRa partner concentration 90 nM)
Outline: as §1

[7] = system: PPARg:RXRa (NR concentration 180 nM, RXRa partner concentration 90 nM)
Outline: as §1

[8] = system: PPARg:RXRa 270nM:90nM, anti-RXR (NR concentration 270 nM, RXRa partner concentration 90 nM)
Outline: as §1

[9] = system: PPARg:RXRa 30nM:10nM, anti-RXR (NR concentration 30 nM, RXRa partner concentration 10 nM)
Outline: as §1

[10] = system: PPARg:RXRa 90nM:30nM, anti-RXR (NR concentration 90 nM, RXRa partner concentration 30 nM)
Outline: as §1

[11] = system: PPARg:RXRa DBDmut IVT, anti-RXR (DBD mutation: RXRa K156A/R161A, NR concentration 270 nM, RXRa partner concentration 90 nM)
Outline: as §1

[12] = system: PPARg:RXRa IVT, anti-PPARg (NR concentration 270 nM, RXRa partner concentration 90 nM)
Outline: as §1

[13] = system: PPARg DBDmut:RXRa IVT, anti-PPARg (DBD mutation: PPARg1 K132A/R137A, NR concentration 270 nM, RXRa partner concentration 90 nM)
Outline: as §1

[14] = system: PPARg DBDmut IVT, anti-PPARg (DBD mutation: PPARg1 K132A/R137A, NR concentration 270 nM)
Outline: as §1

[15] = system: PPARg homodimer (NR concentration 180 nM)
Outline: as §1

[16] = system: PXR:RXRa (NR concentration 270 nM, RXRa partner concentration 90 nM)
Outline: as §1

[17] = system: PXR homodimer (NR concentration 270 nM)
Outline: as §1

[18] = system: RARa:RXR (NR concentration 270 nM, RXRa partner concentration 90 nM)
Outline: as §1

[19] = system: RARa homodimer (NR concentration 270 nM)
Outline: as §1

[20] = system: RARb:RXRa (NR concentration 270 nM, RXRa partner concentration 90 nM)
Outline: as §1

Sequence	PBM binding z-score [1]	PBM binding z-score [2]	PBM binding z-score [3]	PBM binding z-score [4]	PBM binding z-score [5]	PBM binding z-score [6]	PBM binding z-score [7]	PBM binding z-score [8]	PBM binding z-score [9]	PBM binding z-score [10]	PBM binding z-score [11]	PBM binding z-score [12]	PBM binding z-score [13]	PBM binding z-score [14]	PBM binding z-score [15]	PBM binding z-score [16]	PBM binding z-score [17]	PBM binding z-score [18]	PBM binding z-score [19]	PBM binding z-score [20]
CCTACTGGGCCAAGGTCATTGATCAGTCAAAGCA	2.95	3.12	1.06	2.74	-0.497	4.1	4.15	4.44	1.5	3.81	3.5	4.5	-0.374	-1.03	1.27	3.3	0.534	3.29	-0.4	3.27
TCTAGTTCGTCAAAGGTCACACACTCGAAATGCG	6.15	6.02	4.48	5.55	1.9	5.99	5.62	6.47	5.73	6.28	2.89	3.87	2.7	1.85	3.82	6.15	2.25	6.52	3.27	5.24
TCTGCTAGGTCAAGGATGGTCAGCTAATCTGCTA	2.86	2.82	-0.0468	1.48	-0.198	3.12	2.01	3.21	2.02	2.71	4.19	4.08	-0.492	0.24	0.578	1.23	-0.697	2.26	-0.712	3.97
ACTCGGAGGCCAAAGGTCAGAGCTACGCCAGTGA	4.88	4.5	1.02	3.69	0.134	5.63	8.85	7.98	6.53	8.9	1	4.07	0.0532	-0.392	6.38	4.9	-0.00137	6.59	1.38	4.53
GGAACGAGGGCATTCGAGTTGACAGCATGGCGAT	1.65	1.9	-0.394	-0.0362	-0.953	1.34	0.875	0.675	-0.547	-0.0204	2.98	2.46	0.222	-0.00883	-0.393	3.85	1.46	0.951	-0.555	1.87
ATCGAAAGCTCGAAGGTGAGTATACCCACCCGAA	-0.601	-0.626	-0.677	-0.458	-0.832	-0.531	0.476	-0.226	-0.209	-0.372	-0.94	-0.157	0.15	-0.14	-1.31	-0.547	-0.343	-0.558	-0.499	0.055
CTCGAAAGATCGGTTGAGGTGAGTATACGGATAA	0.238	-0.622	-0.531	-0.146	-0.43	0.0167	-0.0366	-0.226	-0.244	-0.262	-0.303	0.165	0.37	0.142	-0.353	-0.0362	-0.0981	0.657	-0.222	0.00694
CCTTACGGGTCACTGACAGGTTAGAGCATTTGGA	5.51	3.9	0.227	3.04	-0.348	5.19	4.35	4.64	1.58	3.02	3.5	3.63	0.322	-0.672	2.02	3.32	-0.369	4.51	0.501	3.95
CGTCCAAGGTCAGAGGGGTCAGTGAATGCCGAGT	6.36	4.81	1.33	4.54	0.592	5.12	4.33	4.71	1.43	3.39	2.84	3.28	-0.262	0.193	5.46	6.03	9.87	6.26	2.33	5.24
TAGCCTAGGTCATGGGCCCGTATACCACGCGAAC	4.69	3.5	0.466	2.77	-0.0336	4	3.44	3.32	0.723	2.09	1.21	3.21	-0.0541	-0.484	1.07	1.92	-0.637	2.86	0.106	3.81
ACTCGGAGGACTAAGGTCAGAGCTACGCCAGTGA	1.93	1.78	0.464	1.49	-0.00791	2.52	1.93	2.96	0.578	2.41	-0.123	0.778	-0.0206	-0.832	1.27	1.8	0.241	2.92	-0.326	2.88
GCTAGTTGGTCAGTAAAGGGTCACACACCGGTCG	2.1	2.52	1.36	2.63	0.0328	3.36	1.72	2.79	0.505	1.89	0.794	2.2	-0.362	-0.645	2.52	3.32	0.202	4.15	0.553	3.43
TGAATGAGGGTAAAGATCAGGGAACGTGGCGTCG	0.332	0.35	-0.456	-0.0766	0.875	2.98	4.39	5.94	4.5	6.32	2.27	3.04	0.811	1.2	1.24	-0.131	-0.487	0.239	0.383	0.817
TAGCCTAGGTCATTGGGCCACTATAGTACGCATC	4.39	3.9	1.1	3.05	0.679	3.99	4.65	4.12	1.41	3.18	3.5	4.5	0.0417	-0.0772	0.995	1.63	-0.211	2.14	-0.101	3.49
ACTAGCAGGCCAAGTCTGGGTCACTCAAACAAAG	0.226	0.263	0.0484	0.796	-1.12	2.38	0.901	1.28	0.18	0.56	2.25	3.03	-0.209	-0.38	0.811	0.664	-0.106	1.59	-0.573	1.75
CCTGCTAGGTCATGGTCCGCTAATCTACAGTATG	3.61	2.3	0.0178	1.67	-0.223	3.46	2.34	2.78	0.499	1.74	4.12	3.6	-0.11	-0.235	0.575	1.29	-0.433	2.09	-0.439	3.88
GCTGCTAGGTCAACTGATCGTCAGCTAAAGCTCG	4.12	2.74	-0.171	1.86	-0.26	3.62	2.54	3.43	0.361	2.23	4.99	4.1	0.249	-0.779	0.899	1.23	-0.904	2.14	-0.582	4.19
CAAACTAGGTCAGCGGAAGGTCAAAGTCCGCATG	4.7	5.1	3.95	4.3	0.622	5.61	7.65	6.54	4.12	6.37	7.81	8.08	3.33	1.19	5.64	5.42	1.11	6.59	1.75	4.89
CGTCCAAGGTCAGACAGGTCAGTGAATGCCGAGT	5.43	4.15	1.39	3.43	0.134	4.25	2.72	3.38	0.54	1.85	2.43	2.79	-0.527	-0.665	2.82	4.38	6.4	4.28	0.847	4.93
CAAACTAGGGCACCGGAAGGTCAAAGTCCGCATG	3.3	3.78	2.88	3.1	-0.115	4.89	6.22	6.02	2.51	5.06	7.77	7.55	1.16	0.324	1.96	4.06	0.773	4.68	0.355	4.01
GATACAGGGTCATGGCCAGAGTACGCGTATTGAT	6.5	4.72	-0.00415	3.79	-0.283	5.65	6.02	6.38	2.73	4.67	3.28	4.13	0.893	-0.182	1.88	4.2	-0.295	5.43	0.00513	4.31
CCTATTAGTTGACCATTAGGGCAACCGAAGCTCG	0.493	0.0846	0.475	0.224	0.396	0.454	0.203	0.612	0.0251	0.278	1.18	1.3	-0.00387	0.76	1.65	0.111	0.563	0.412	1.35	1.04
TCATATAGGTAATACAGGTGTAAGTCGGCATCTA	1.11	1.19	0.352	0.876	0.401	1.28	1.06	2.23	3.93	3	3.63	2.43	1.94	1.17	1	0.767	0.343	0.844	1.25	0.255
AGAATCAGGTTATACGTAGATCAGGGAAGAAAGT	0.826	0.893	0.313	0.875	0.265	1.63	1.11	1.38	0.762	0.859	3.66	2.1	1.47	0.861	0.756	0.61	0.471	0.799	0.86	0.961
GCTTACGTGTCAAAGGTTATAGCATGAATAGAAT	3.42	3.02	-0.0204	2.94	-0.0977	5.34	9.21	8.05	7.61	9.07	1.72	3.96	0.407	0.944	3.44	2.98	-0.204	4.56	0.318	2.14
CCAGACAGGTGAAAGGTAACGCAGTCTGGTACGC	0.748	0.83	-0.423	0.898	-0.326	3.57	5.87	6.19	4.19	6.4	2.46	3.24	-0.31	0.017	1.67	0.869	-0.124	2.01	0.457	1.47
AATAGTTGGTCAGCTGAGGTCACACACAATTCGG	3.52	3.25	3.1	3.57	1.05	3.81	2.21	2.14	0.525	1.25	1.3	2.86	1.06	0.792	3.85	5.58	2.36	4.78	2.44	3.7
CGTCCAAGGTCCGAGAGGTCAGTGAATGCCGAGT	2.4	1.89	1.06	1.86	-0.631	2.26	-0.135	0.688	-0.759	-0.083	-0.0478	0.0193	-1.25	-0.955	2.31	3.19	1.56	2.87	0.494	3.23

From the supplement of paper PMC6555819
